Laboratory results as given in PubChem BioAssay (Tox21).
Inconclusive results are not listed. The source made the active and inactive calls. Unless noted, calls follow the shape of the full dose curve.

What was measured:
[1] = Nuclear factor erythroid 2-related factor 2/antioxidant responsive element (Nrf2/ARE) small molecule agonists: qHTS cell viability counter screen in human keratinocytes (AID 1919968; active = well fitted curve in the direction sought with a large enough effect in the repeat runs; an effect the other way counts as inactive or inconclusive; also: nearly all actives have a fitted effect of over 55% in size)
How it was run: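 Cytotoxicity was multiplexed with the Nrf2/ARE luciferase assay in the same wells. Stably transfected HaCaT keratinocytes were treated with test compounds for 23 h at 37 C. Cell viability was then measured by CellTiter-Fluor fluorescence.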

[2] = molecular target: Gonadotropin-releasing hormone receptor (Homo sapiens) (UniProt P30968); assay: Human gonadotropin-releasing hormone receptor (GnRHR) small molecule agonists, calcium flux assay in GnRHR-HEK293 cells (AID 1920063); also: nearly all actives have a fitted effect of over 35% in size
Gonadotropin-releasing hormone receptor (Homo sapiens), sequence (P30968 whole entry, looked up): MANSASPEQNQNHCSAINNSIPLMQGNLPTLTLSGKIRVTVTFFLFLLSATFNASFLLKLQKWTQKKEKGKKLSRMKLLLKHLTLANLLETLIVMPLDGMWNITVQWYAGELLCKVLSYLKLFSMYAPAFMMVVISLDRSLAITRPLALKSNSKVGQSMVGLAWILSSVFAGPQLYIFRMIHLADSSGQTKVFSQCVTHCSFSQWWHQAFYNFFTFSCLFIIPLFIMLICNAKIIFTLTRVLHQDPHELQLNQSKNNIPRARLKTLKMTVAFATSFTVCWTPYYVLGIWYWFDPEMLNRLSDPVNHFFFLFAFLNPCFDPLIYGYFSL
How it was run: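 Agonist activity was measured as intracellular calcium flux in HEK293 cells engineered to stably express human GnRHR. After dye loading for 1 hour at 37 C, compounds in DMSO were added and fluorescence was followed for 3 minutes.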

[3] = molecular target: KiSS-1 receptor (Homo sapiens) (UniProt Q969F8); assay: Human kisspeptin (KISS1R) small molecule agonists, calcium flux assay in KISS1R-HEK293 cells (AID 1920064; active = well fitted curve in the direction sought with a large enough effect in the repeat runs; an effect the other way counts as inactive or inconclusive)
KiSS-1 receptor (Homo sapiens), sequence (Q969F8 whole entry, looked up): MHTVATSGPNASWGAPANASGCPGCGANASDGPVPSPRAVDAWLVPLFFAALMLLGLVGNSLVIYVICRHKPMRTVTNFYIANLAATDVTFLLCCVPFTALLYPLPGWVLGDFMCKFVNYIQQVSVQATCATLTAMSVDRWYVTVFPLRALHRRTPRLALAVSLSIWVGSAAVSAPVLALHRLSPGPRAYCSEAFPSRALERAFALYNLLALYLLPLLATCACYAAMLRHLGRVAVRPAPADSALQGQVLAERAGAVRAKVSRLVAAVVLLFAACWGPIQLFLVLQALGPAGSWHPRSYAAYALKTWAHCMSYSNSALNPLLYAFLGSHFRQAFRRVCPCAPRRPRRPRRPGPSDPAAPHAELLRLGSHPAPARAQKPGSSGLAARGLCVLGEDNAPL
How it was run: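 Agonist activity is monitored as intracellular calcium rise in engineered HEK293 cells carrying human KISS1R. Cells are dye-loaded for 1 h at 37 C before compound addition, and fluorescence is recorded for 3 min.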

[4] = G protein-coupled receptor (GPCR) small molecule agonists, calcium flux assay: HEK293 wild type cell line counter screen (AID 1920065)
How it was run: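 Seed cells, incubate 18 h (37 C, 5% CO2); add calcium dye, 1 h at 37 C; pin-transfer compounds, ATP control or DMSO; read fluorescence 480/540 nm each second for 3 min.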

[5] = p53 small molecule agonists, cell-based qHTS assay with human liver microsomes (AID 1963577)
How it was run: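 p53RE-bla reporter cells were pre-incubated 5 h at 37 C, then treated with compounds plus human liver microsomes (0.5 mg/mL final) and NADPH (0.5 mg/mL final) for 16 h at 37 C. Beta-lactamase activity was read by LiveBLAzer fluorescence after 2 h at room temperature.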

[6] = p53 small molecule agonists, cell-based qHTS assay with rat liver microsomes (AID 1963578)
How it was run: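 p53RE-bla cells were exposed to compounds together with rat liver microsomes (0.5 mg/mL final) and NADPH (0.5 mg/mL final) for 16 h at 37 C, then read by LiveBLAzer beta-lactamase fluorescence after 2 h at room temperature.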

[7] = p53 small molecule agonists, cell-based qHTS assay with human liver microsomes: qHTS cell viability counter screen (AID 1963579); also: nearly all actives have a fitted effect of over 45% in size
How it was run: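 p53RE-bla cells (4,000/well) were pre-incubated 5 h at 37 C, then given compounds in DMSO plus human liver microsomes (0.5 mg/mL final) and NADPH (0.5 mg/mL final) for 16 h at 37 C. Viability was read by CellTiter-Glo luminescence.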

[8] = p53 small molecule agonists, cell-based qHTS assay with rat liver microsomes: qHTS cell viability counter screen (AID 1963580); also: nearly all actives have a fitted effect of over 45% in size
How it was run: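 Cytotoxicity counter screen: intracellular ATP measured by CellTiter-Glo luminescence in the same wells as the beta-lactamase reporter read, on HCT-116 p53RE-bla cells exposed 16 h at 37 C to compounds with rat liver microsomes and NADPH, each 0.5 mg/mL final.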

[9] = p53 small molecule agonists, cell-based qHTS assay: qHTS cell viability counter screen (AID 1963581); also: nearly all actives have a fitted effect of over 45% in size
How it was run: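 Viability was counter-screened in parallel with the p53 agonist reporter by measuring intracellular ATP luminescence in the same HCT-116 p53RE-bla wells after 16 h compound treatment at 37 C.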

[10] = p53 small molecule agonists, cell-based qHTS assay (AID 1963582; active = well fitted activation curve with a large enough effect in the signal ratio in the repeat runs, not every such curve was filed as active; the % refers to the signal ratio)
How it was run: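 Cells carrying a p53-responsive bla reporter are treated with test compounds for 16 h at 37 C; beta-lactamase activity is then detected with LiveBLAzer B/G FRET substrate after 2 h at room temperature.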

[11] = molecular target: 5-hydroxytryptamine receptor 2A (Homo sapiens) (UniProt P28223); assay: 5-hydroxytryptamine receptor 2A (HTR2A) small molecule antagonists, cell-based qHTS assay (AID 1963586); also: nearly all actives have a fitted effect of over 45% in size
5-hydroxytryptamine receptor 2A (Homo sapiens), sequence (P28223 whole entry, looked up): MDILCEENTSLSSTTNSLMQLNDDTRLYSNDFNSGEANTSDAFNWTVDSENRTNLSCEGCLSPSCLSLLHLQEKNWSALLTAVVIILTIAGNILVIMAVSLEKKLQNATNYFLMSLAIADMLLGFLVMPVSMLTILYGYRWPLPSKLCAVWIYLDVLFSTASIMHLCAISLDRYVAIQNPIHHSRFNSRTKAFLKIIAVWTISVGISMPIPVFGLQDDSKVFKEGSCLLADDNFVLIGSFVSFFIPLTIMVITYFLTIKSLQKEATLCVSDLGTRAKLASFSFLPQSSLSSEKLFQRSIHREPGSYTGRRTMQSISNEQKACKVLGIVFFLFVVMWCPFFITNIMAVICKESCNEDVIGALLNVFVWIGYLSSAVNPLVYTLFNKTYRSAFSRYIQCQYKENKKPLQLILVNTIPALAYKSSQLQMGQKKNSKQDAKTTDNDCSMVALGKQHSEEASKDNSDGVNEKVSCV
How it was run: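 CHO cells stably expressing human HTR2A were plated for 18 h at 37 C, then loaded with calcium dye for 1 h. Compounds were preincubated 5 min at room temperature before DOI (4 nM solution) was added. Kinetic fluorescence was read for 3 min.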

[12] = molecular target: 5-hydroxytryptamine receptor 2A (Homo sapiens) (UniProt P28223); assay: 5-hydroxytryptamine receptor 2A (HTR2A) small molecule agonists, cell-based qHTS assay (AID 1963587); also: nearly all actives have a fitted effect of over 30% in size
How it was run: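 CHO cells stably expressing human HTR2A, plated 18 h, loaded with calcium dye 1 h at 37 C. Agonist mode: compounds added and intracellular calcium fluorescence recorded kinetically for 2 min at 1 sec intervals.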

[13] = molecular target: Muscarinic acetylcholine receptor M1 (Homo sapiens) (UniProt P11229); assay: Cholinergic receptor muscarinic 1 (CHRM1) small molecule antagonists, cell-based qHTS assay (AID 1963588); also: nearly all actives have a fitted effect of over 40% in size
Muscarinic acetylcholine receptor M1 (Homo sapiens), sequence (P11229 whole entry, looked up): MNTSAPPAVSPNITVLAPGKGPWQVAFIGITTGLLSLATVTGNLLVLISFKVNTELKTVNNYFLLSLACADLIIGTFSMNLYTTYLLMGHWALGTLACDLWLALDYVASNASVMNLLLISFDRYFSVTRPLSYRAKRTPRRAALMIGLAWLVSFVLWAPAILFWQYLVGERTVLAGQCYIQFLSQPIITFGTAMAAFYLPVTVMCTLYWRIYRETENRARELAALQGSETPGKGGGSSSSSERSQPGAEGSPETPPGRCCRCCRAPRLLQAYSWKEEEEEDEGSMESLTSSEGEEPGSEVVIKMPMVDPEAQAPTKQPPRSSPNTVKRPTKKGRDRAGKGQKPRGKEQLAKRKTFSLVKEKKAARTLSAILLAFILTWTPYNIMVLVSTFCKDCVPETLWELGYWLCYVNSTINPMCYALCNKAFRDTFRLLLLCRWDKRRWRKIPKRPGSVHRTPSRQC
How it was run: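 Compounds were tested at 15 concentrations in three independent runs. Dye-loaded CHRM1-CHO cells were exposed 5 min at room temperature before stimulation by acetylcholine added at 50nM. Intracellular calcium was read kinetically on FDSS for 3 min.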

[14] = molecular target: Muscarinic acetylcholine receptor M1 (Homo sapiens) (UniProt P11229); assay: Cholinergic receptor muscarinic 1 (CHRM1) small molecule agonists, cell-based qHTS assay (AID 1963589); also: nearly all actives have a fitted effect of over 35% in size
How it was run: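 Cells were plated and incubated 18 h at 37 C/5% CO2, loaded with calcium dye for 1 h at 37 C, then treated with compounds in DMSO. Fluorescence was recorded kinetically at 1 sec intervals.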

[15] = molecular target: Beta-2 adrenergic receptor (Homo sapiens) (UniProt P07550); assay: Adrenergic beta2 receptor (ADRB2) small molecule antagonists, cell-based qHTS assay (AID 1963592); also: series mostly up to about 92 µM; nearly all actives have a fitted effect of over 50% in size
Beta-2 adrenergic receptor (Homo sapiens), sequence (P07550 whole entry, looked up): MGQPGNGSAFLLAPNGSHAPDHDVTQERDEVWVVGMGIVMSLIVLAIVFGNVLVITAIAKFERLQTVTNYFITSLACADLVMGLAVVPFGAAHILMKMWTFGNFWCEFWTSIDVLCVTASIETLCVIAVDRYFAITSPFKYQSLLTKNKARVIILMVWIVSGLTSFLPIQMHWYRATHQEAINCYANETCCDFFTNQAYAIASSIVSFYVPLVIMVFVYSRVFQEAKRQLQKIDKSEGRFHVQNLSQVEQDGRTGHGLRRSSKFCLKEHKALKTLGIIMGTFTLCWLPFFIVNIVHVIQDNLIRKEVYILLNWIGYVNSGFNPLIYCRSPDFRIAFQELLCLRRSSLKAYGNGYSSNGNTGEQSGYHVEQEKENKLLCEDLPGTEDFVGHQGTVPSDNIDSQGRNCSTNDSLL
How it was run: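 Assay format: CHO-ADRB2 cells, 18-20hr seeding at 37C/5% CO2, then compound plus 1nM isoproterenol agonist mix for 0.5hr RT. Homogeneous time-resolved fluorescence cAMP detection after 1hr, expressed as 665/615 nm ratio.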

[16] = molecular target: D(2) dopamine receptor (Homo sapiens) (UniProt P14416); assay: Dopamine D2 receptor (DRD2) small molecule agonists, cell-based qHTS assay (AID 1963594); also: nearly all actives have a fitted effect of over 35% in size
D(2) dopamine receptor (Homo sapiens), sequence (P14416 whole entry, looked up): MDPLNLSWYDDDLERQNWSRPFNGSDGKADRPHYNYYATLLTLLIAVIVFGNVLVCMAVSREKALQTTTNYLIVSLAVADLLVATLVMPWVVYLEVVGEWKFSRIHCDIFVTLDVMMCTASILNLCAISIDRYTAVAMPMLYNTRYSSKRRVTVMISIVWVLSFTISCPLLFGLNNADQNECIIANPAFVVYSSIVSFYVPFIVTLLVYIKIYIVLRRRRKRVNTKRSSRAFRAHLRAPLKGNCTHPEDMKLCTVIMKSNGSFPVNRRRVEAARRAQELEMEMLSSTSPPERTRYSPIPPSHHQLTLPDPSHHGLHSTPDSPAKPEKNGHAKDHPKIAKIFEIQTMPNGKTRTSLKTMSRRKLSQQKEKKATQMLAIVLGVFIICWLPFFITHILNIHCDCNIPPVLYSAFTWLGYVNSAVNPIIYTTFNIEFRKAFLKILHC
How it was run: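 HEK293 cells stably expressing human DRD2, pre-treated with PDE inhibitor Ro20-1724 (0.1 mM final) and compound 10 min at room temperature, then stimulated with NKH477 (200nM […]) for 30 min. cAMP read by HTRF (665/620 nm).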

[17] = molecular target: D(2) dopamine receptor (Homo sapiens) (UniProt P14416); assay: Dopamine D2 receptor (DRD2) small molecule antagonists, cell-based qHTS assay (AID 1963595; active = well fitted inhibition curve with a large enough effect in the signal ratio in the repeat runs, with a control signal flat; the % refers to the signal ratio)
How it was run: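 Antagonist mode in DRD2-HEK293 cells: after compound addition with 0.1 mM Ro20-1724, cells received quinpirole (12 nM) and NKH477 (200 nM) for 30 min at room temperature; HTRF cAMP read after 1 h detection.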

[18] = cAMP Responsive Elements (CRE) small molecule agonists, cell-based qHTS assay (AID 1963590)
How it was run: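 Cells carrying a CRE-driven beta-lactamase reporter (HEK 293T) are seeded, incubated overnight (18 h), and treated with test compounds for 3 h at 37 C; reporter activity is then detected with a FRET substrate after 2 h at room temperature.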

[19] = cAMP Responsive Elements (CRE) small molecule antagonists, cell-based qHTS assay (AID 1963591; active = well fitted inhibition curve with a large enough effect in the signal ratio in the repeat runs, not every such curve was filed as active; the % refers to the signal ratio)
How it was run: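 Cells (CRE-bla HEK 293T, DMEM with 10% dialyzed FBS and 25 mM HEPES) are seeded and incubated 18 h. Compounds are added with NKH477 agonist at 0.25 uM final for 3 h, then FRET substrate for 2 h.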

[20] = molecular target: Beta-2 adrenergic receptor (Homo sapiens) (UniProt P07550); assay: Adrenergic beta2 receptor (ADRB2) small molecule agonists, cell-based qHTS assay (AID 1963593);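 also: CHO cells stably overexpressing human ADRB2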
How it was run: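 CHO cells stably over-expressing ADRB2 were plated overnight at 37C, then dosed with compounds plus a stimulation mix containing 100uM IBMX and 25uM Ro-20-1724 for 0.5hr at room temperature. cAMP was measured by HTRF competition, 1hr.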

Measured: Potency

C=CC(=O)OCCOc1ccccc1
inactive: [1] | [2] | [3] | [4] | [5] | [6] | [7] | [8] | [9] | [10] | [11] | [12] | [13] | [14] | [15] | [16] | [17]

C=CC(=O)OCCC#N
inactive: [1] | [2] | [3] | [4] | [5] | [6] | [7] | [8] | [9] | [10] | [11] | [14] | [18] | [19] | [15] | [16] | [17]

Sc1nc(S)nc(S)n1
inactive: [1] | [2] | [3] | [4] | [5] | [6] | [7] | [8] | [9] | [10] | [11] | [12] | [14] | [18] | [19] | [15] | [20] | [16] | [17]

O=C1c2ccccc2C(=O)c2c(O)ccc(O)c21
inactive: [1] | [2] | [3] | [4] | [5] | [6] | [7] | [8] | [9] | [10] | [11] | [12] | [13] | [14] | [19] | [15] | [20] | [16] | [17]

CC(=O)O[Si](C)(OC(C)=O)OC(C)=O
inactive: [1] | [2] | [3] | [4] | [5] | [6] | [7] | [8] | [9] | [10] | [11] | [12] | [13] | [14] | [19] | [15] | [16] | [17]

CC(=O)c1c(C)c([N+](=O)[O-])c(C(C)(C)C)c([N+](=O)[O-])c1C
inactive: [1] | [2] | [3] | [4] | [5] | [6] | [7] | [8] | [9] | [10] | [11] | [12] | [14] | [19] | [15] | [20] | [16] | [17]

CCN1CCOCC1
inactive: [1] | [2] | [3] | [4] | [5] | [6] | [7] | [8] | [9] | [10] | [11] | [12] | [13] | [18] | [19] | [15] | [20] | [16] | [17]

CC(C)CCCCCCN
inactive: [1] | [2] | [3] | [4] | [5] | [6] | [7] | [8] | [9] | [10] | [11] | [12] | [13] | [14] | [19] | [15] | [16] | [17]
